Results from PubChem BioAssay.
Activity calls are given as the source filed them. Unless noted, how the calls were made is not given here.

Legend:
[1] = circadian clock period modulators, cell-based, LOPAC library, luminescence reporter (AID 2774); settings: circadian reporter cells, at 7 µM, actives lie on both sides;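 further: values are relative to mean of DMSO wells on each plate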
[2] = test system: Hepatitis C virus NS3 helicase; assay: HCV NS3 helicase inhibitors, primary screen, biochemical, fluorescence polarization, LOPAC1280 library (AID 687035; in the data active means inhibition above about 37%); settings: Purified HCV NS3 helicase, Cy5-dT15 ssDNA binding fluorescence polarization; stronger effect = higher value; concentration not given here
[3] = Cy5 fluorescence quenching or enhancement artefacts, artefact control for HCV NS3 helicase inhibitor project, biochemical, LOPAC1280 (AID 687037); settings: Cy5-DNA-NS3h complex fluorescence interference counterscreen
[4] = sensitizers of A549 cells to miR-34 induction, primary screen, imaging, A549 dox-inducible miR-34, nuclei and caspase counts (AID 1347080;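 active means compounds whose cell count with miR-34 switched on is under 0.7 times the count with it off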); settings: A549 miR-34 inducible, Hoechst nuclei count, 48 h
[5] = phospholipid biosynthesis inhibitors in animal cells, primary screen, cell-based, LOPAC library, screen 4 (AID 1347384); settings: phospholipid biosynthesis inhibition screen, at 10 µM
[6] = viability rescue of complex I mutant cybrids, primary screen, cell-based, galactose medium, ATP luminescence (AID 1645843;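 active means z-score of at least 1.8 in each of two replicates, scored against plate mean and spread of sample wells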;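 further: positive z means more ATP and so rescue of galactose-driven cybrid death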); settings: complex I mutant cybrid cells, 72 h, stronger effect = higher value
[7] = stronger effect = lower value, cell number ratio, induced over uninduced
[8] = measured here: relative caspase fold change +Dox/-Dox
[9] = measured here: total cells with miR-34 induction, stronger effect = lower value
[10] = measured here: total cells without miR-34 induction

SMILES | period change [1] | inhibition [2] | fluorescence ratio (interference) [3] | fold change [4, 7] | fold change [4, 8] | cell count [4, 9] | cell count [4, 10] | outcome [5] | z-score [6]
CN1CCc2cc(NC(=O)Nc3cccnc3)ccc21 | 0.02 h (inactive) | -2% (inactive) | 1 (inactive) | 1.02 (inactive) | 2.86 | 10800 | 10700 | inactive | 1.34 (inactive)
Nc1ncnc2c1ncn2C1CCCC1 | 0.035 h (inactive) | -6% (inactive) | 0.9 (inactive) | 1.02 (inactive) | 2.13 | 10400 | 10200 | inactive | -0.07 (inactive)
COc1cc2c(CCNC(C)=O)c[nH]c2cc1O | -0.175 h (inactive) | -2% (inactive) | 1 (inactive) | 0.921 (inactive) | 1.6 | 10100 | 11000 | inactive | -0.44 (inactive)
O=c1ccn([C@@H]2O[C@H](COP(=O)(O)OP(=O)(O)O)[C@@H](O)[C@H]2O)c(=O)[nH]1 | 0.165 h (inactive) | -1% (inactive) | 1 (inactive) | 0.992 (inactive) | 1.43 | 9420 | 9500 | inactive | 0.745 (inactive)
C=CCn1c(=O)c2c(nc(-c3ccc(S(=O)(=O)O)cc3)n2C)n(C)c1=O | -0.155 h (inactive) | -3% (inactive) | 1 (inactive) | 1.02 (inactive) | 2.49 | 10300 | 10100 | inactive | 0.335 (inactive)
O=C(O)[C@H]1NCCC[C@H]1C(=O)O | 0.06 h (inactive) | -2% (inactive) | 1 (inactive) | 1.06 (inactive) | 2.09 | 10400 | 9820 | inactive | 0.52 (inactive)
CC1(C)CCC(NC(=O)[C@@H](N)CCC(=O)O)CC1 | -0.095 h (inactive) | -6% (inactive) | 1 (inactive) | 1.1 (inactive) | 1.15 | 11000 | 9970 | inactive | 0.125 (inactive)
C=C/C(C)=C/[C@@]1(C)SC(=O)C(C)=C1O | -0.02 h (inactive) | -4% (inactive) | 1 (inactive) | 1.05 (inactive) | 1.19 | 10800 | 10300 | inactive | 0.66 (inactive)
Fc1ccc(C(OCCCc2cnc[nH]2)c2ccc(F)cc2)cc1 | 0.11 h (inactive) | -1% (inactive) | 1 (inactive) | 0.951 (inactive) | 0.647 | 8620 | 9060 | inactive | -1.19 (inactive)
O=C(O)CC1CCCc2ccccc2C1O (configuration not stated) | 0.085 h (inactive) | -4% (inactive) | 1 (inactive) | 1.02 (inactive) | 1.73 | 10700 | 10500 | inactive | 0.315 (inactive)
N[C@@H](Cc1ccc(O)c(I)c1)C(=O)O | 0.02 h (inactive) | -4% (inactive) | 0.9 (inactive) | 1.11 (inactive) | 0.663 | 11600 | 10400 | inactive | 0.59 (inactive)
N=C(N)c1ccccc1 | -0.055 h (inactive) | -2% (inactive) | 1 (inactive) | 1.03 (inactive) | 1.99 | 10800 | 10500 | inactive | 0.605 (inactive)
NC(=O)C(=O)O | 0.025 h (inactive) | -7% (inactive) | 0.9 (inactive) | 1.05 (inactive) | 1.23 | 10900 | 10300 | inactive | 0.585 (inactive)
N[C@@H](Cc1cnc[nH]1)C(=O)O | 0.03 h (inactive) | 0% (inactive) | 1.1 (inactive) | 0.99 (inactive) | 1.08 | 9970 | 10100 | inactive | 0.865 (inactive)
C[C@H](O)C(=O)C1=Nc2c(nc(N)[nH]c2=O)NC1 | 0.19 h (inactive) | -3% (inactive) | 0.9 (inactive) | 0.965 (inactive) | 1.64 | 10200 | 10500 | inactive | 0.4 (inactive)
CC(=O)SCC[N+](C)(C)C | 0.015 h (inactive) | 0% (inactive) | 1 (inactive) | 1.01 (inactive) | 2.3 | 10500 | 10400 | inactive | 0.495 (inactive)
NC1(C(=O)O)CCc2cc(C(=O)O)ccc21 (configuration not stated) | 0.185 h (inactive) | -1% (inactive) | 1 (inactive) | 0.993 (inactive) | 1.76 | 10900 | 11000 | inactive | 0.185 (inactive)
NC1(C(=O)O)CCCCC1 | -0.115 h (inactive) | -2% (inactive) | 1 (inactive) | 0.983 (inactive) | 2.37 | 10700 | 10900 | inactive | 0.63 (inactive)
Nn1nnc2ccccc21 | -0.155 h (inactive) | -1% (inactive) | 1 (inactive) | 1.06 (inactive) | 1.77 | 10600 | 9990 | inactive | 0.305 (inactive)

SMILES | period change [1] | inhibition [2] | fluorescence ratio (interference) [3] | fold change [4, 7] | fold change [4, 8] | cell count [4, 9] | cell count [4, 10] | outcome [5] | z-score [6]
COc1cc(CC(=O)O)ccc1O | 0.03 h (inactive) | 1% (inactive) | 1 (inactive) | 1.05 (inactive) | 0.734 | 10100 | 9570 | inactive | 0.08 (inactive)
CCCN(CCc1ccccc1)C1CCc2c(O)cccc2C1 (configuration not stated) | 0.095 h (inactive) | -4% (inactive) | 1 (inactive) | 0.964 (inactive) | 1.22 | 5860 | 6070 | inactive | -1.21 (inactive)
NC/C=C\C(=O)O | 0.03 h (inactive) | -3% (inactive) | 1 (inactive) | 1.03 (inactive) | 1.8 | 9360 | 9050 | inactive | -1.38 (inactive)
N[C@H](C(=O)O)[C@H]1C[C@@H]1C(=O)O | 0.045 h (inactive) | 2% (inactive) | 1 (inactive) | 0.968 (inactive) | 1.24 | 9910 | 10200 | inactive | 0.225 (inactive)
O[Si](CCCN1CCCCC1)(c1ccc(F)cc1)C1CCCCC1 (configuration not stated) | -0.3 h (inactive) | -2% (inactive) | 1 (inactive) | 0.937 (inactive) | 1.64 | 8140 | 8690 | inactive | -0.95 (inactive)
Cn1c(=O)c2c(nc(/C=C/c3cccc(Cl)c3)n2C)n(C)c1=O | 0.15 h (inactive) | -2% (inactive) | 1 (inactive) | 1.03 (inactive) | 1.2 | 9630 | 9370 | inactive | 1.26 (inactive)
Nc1ccc(N2C(=O)c3ccccc3C2=O)c(Cl)c1 | 0.15 h (inactive) | 0% (inactive) | 1 (inactive) | 0.973 (inactive) | 1.66 | 10200 | 10500 | inactive | 0.45 (inactive)
CCC(=O)N1CCN(C(=O)c2ccccc2)CC1 | -0.115 h (inactive) | -1% (inactive) | 1.1 (inactive) | 0.906 (inactive) | 1.03 | 9050 | 9990 | inactive | 0.245 (inactive)
NC(C(=O)N[C@@H]1C(=O)N2C(C(=O)O)=C(Cl)CS[C@H]12)c1ccccc1 (some centres not stated) | 0.03 h (inactive) | 0% (inactive) | 1 (inactive) | 1.02 (inactive) | 2.15 | 10500 | 10300 | inactive | 0.38 (inactive)
[Li+] | -0.09 h (inactive) | -1% (inactive) | 1 (inactive) | 0.887 (inactive) | 0.586 | 9680 | 10900 | inactive | -0.05 (inactive)
Fc1ccc(CN(C2=NCCN2)c2c(Cl)cccc2Cl)cc1 | -0.015 h (inactive) | 1% (inactive) | 1 (inactive) | 0.978 (inactive) | 0.985 | 8870 | 9060 | inactive | -0.75 (inactive)
O=C(O)CCC(C(=O)O)N1C(=O)c2ccccc2C1=O (configuration not stated) | -0.075 h (inactive) | -4% (inactive) | 1 (inactive) | 1.05 (inactive) | 0.915 | 10300 | 9760 | inactive | 0.255 (inactive)
NC(Cc1cccc(-c2ccccc2CP(=O)(O)O)c1)C(=O)O (configuration not stated) | -0.07 h (inactive) | -5% (inactive) | 1 (inactive) | 0.998 (inactive) | 1.77 | 10900 | 11000 | inactive | 0.42 (inactive)
C=C[C@H]1CN2CCC1C[C@H]2[C@H](O)c1ccnc2ccc(OC)cc12 (some centres not stated) | -0.145 h (inactive) | -2% (inactive) | 1 (inactive) | 1.04 (inactive) | 1.02 | 8290 | 8000 | inactive | -1.04 (inactive)
CNc1ncnc2c1ncn2[C@@H]1O[C@H](CO)[C@H](O)C1O (some centres not stated) | -0.015 h (inactive) | -2% (inactive) | 1 (inactive) | 1.08 (inactive) | 1.05 | 10300 | 9460 | inactive | 0.765 (inactive)
N.N.O=C(O)C1(C(=O)O)CCC1.[Pt+2] | 0.07 h (inactive) | -3% (inactive) | 1 (inactive) | 1.04 (inactive) | 1.42 | 6330 | 6070 | inactive | -0.53 (inactive)
Nc1cc(Cl)c(NC2=NCCN2)c(Cl)c1 | 0.07 h (inactive) | -4% (inactive) | 0.9 (inactive) | 1.02 (inactive) | 1.68 | 11100 | 10900 | inactive | 0.705 (inactive)
CC(C)COC(=O)OCN1C(=O)CN(CCN2CC(=O)N(COC(=O)OCC(C)C)C(=O)C2)CC1=O | -0.045 h (inactive) | 1% (inactive) | 1 (inactive) | 0.995 (inactive) | 1.59 | 8180 | 8220 | inactive | 0.435 (inactive)
O=c1cc(-c2ccccc2)[nH]c2nc(Cl)ccc12 | -0.07 h (inactive) | -3% (inactive) | 1 (inactive) | 0.977 (inactive) | 1.95 | 3650 | 3740 | inactive | -0.5 (inactive)
